Measurements: PubChem BioAssay (NCATS)
Records with an inconclusive call do not appear. A call without a number means that no potency is given here. The source made the active and inactive calls. Unless noted, calls follow the shape of the dose curve; as a rule, active = well fitted curve in the direction sought with a large enough effect in the repeat runs; inconclusive = weak or mixed curves; inactive = no such curve, though single readings can be large; an effect the other way counts as inactive or inconclusive.

What was measured:
[1] = biological target: Cytochrome P450 2C9 (Homo sapiens) (UniProt P11712); experiment: Cytochrome P450 family 2 subfamily C member 9 (CYP2C9) small molecule antagonists: luciferase biochemical (cell-free) qHTS assay (AID 1645842); also: nearly all actives have a fitted effect of over 55% in size; also: potency is read from the fitted curve at half-maximal effect
Cytochrome P450 2C9 (Homo sapiens), sequence (P11712 whole entry, looked up): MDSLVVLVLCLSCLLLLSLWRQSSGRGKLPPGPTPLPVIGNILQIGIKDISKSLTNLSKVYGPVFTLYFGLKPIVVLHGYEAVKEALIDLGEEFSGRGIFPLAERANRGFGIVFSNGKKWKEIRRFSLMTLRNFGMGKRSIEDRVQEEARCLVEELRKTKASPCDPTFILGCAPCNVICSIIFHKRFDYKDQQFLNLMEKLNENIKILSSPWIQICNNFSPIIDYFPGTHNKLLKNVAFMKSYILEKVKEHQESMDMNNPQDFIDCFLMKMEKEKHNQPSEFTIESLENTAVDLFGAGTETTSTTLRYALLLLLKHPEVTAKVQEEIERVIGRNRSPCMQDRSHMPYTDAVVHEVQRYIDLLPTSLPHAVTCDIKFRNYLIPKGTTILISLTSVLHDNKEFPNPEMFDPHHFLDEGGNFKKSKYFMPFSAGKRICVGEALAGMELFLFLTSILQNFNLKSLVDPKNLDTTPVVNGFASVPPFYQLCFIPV
Procedure, shortened: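 P450-Glo CYP2C9 system: proluciferin substrate with enzyme in mix containing 0.4% BSA, 10 min at room temperature, then NADPH regeneration solution added and incubated 1 h at 37C. Detection reagent stopped reaction; luminescence read after 20 min as RLU.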

[2] = biological target: Cytochrome P450 3A4 (Homo sapiens) (UniProt P08684); experiment: Cytochrome P450 family 3 subfamily A member 4 (CYP3A4) small molecule antagonists: luciferase qHTS assay (AID 1645841); also: nearly all actives have a fitted effect of over 45% in size
Cytochrome P450 3A4 (Homo sapiens), sequence (P08684 whole entry, looked up): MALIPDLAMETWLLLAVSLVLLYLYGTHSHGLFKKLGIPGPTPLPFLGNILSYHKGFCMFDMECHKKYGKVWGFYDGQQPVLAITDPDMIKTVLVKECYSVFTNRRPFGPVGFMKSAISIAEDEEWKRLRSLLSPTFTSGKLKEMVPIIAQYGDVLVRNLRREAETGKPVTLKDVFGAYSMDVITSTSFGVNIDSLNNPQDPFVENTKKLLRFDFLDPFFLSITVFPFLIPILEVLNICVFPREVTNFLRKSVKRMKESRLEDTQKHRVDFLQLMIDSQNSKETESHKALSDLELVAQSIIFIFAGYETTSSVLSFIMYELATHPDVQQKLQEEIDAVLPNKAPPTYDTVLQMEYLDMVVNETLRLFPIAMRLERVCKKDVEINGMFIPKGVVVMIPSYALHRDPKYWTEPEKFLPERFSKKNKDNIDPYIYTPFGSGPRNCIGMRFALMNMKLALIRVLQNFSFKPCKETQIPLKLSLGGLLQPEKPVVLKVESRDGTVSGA
Procedure, shortened: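 P450-Glo CYP3A4 enzyme with proluciferin substrate was preincubated with DMSO-dissolved compounds for 10 min at room temperature. NADPH regeneration solution started a 1 h reaction. Detection reagent stopped it, and luminescence was read after 20 min.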

[3] = Primary qHTS for inhibitors of nuclear receptor binding SET domain protein 2 (NSD2) in an isogenic RCH-ACV NSD2 p.E1099K mutant (9B) (AID 1645876; active = well fitted curve in the direction sought with a large enough effect; an effect the other way counts as inactive or inconclusive; also: nearly all actives have a fitted effect of over 70% in size; also: potency is read from the fitted curve at half-maximal effect)
[4] = Primary qHTS for inhibitors of nuclear receptor binding SET domain protein 2 (NSD2) in an RCH-ACV wild type WT cells (2C) (AID 1645877; active = well fitted curve in the direction sought with a large enough effect; an effect the other way counts as inactive or inconclusive; also: nearly all actives have a fitted effect of over 70% in size; also: potency is read from the fitted curve at half-maximal effect)

Row | SMILES | Potency [1] | Potency [2] | Potency [3] | Potency [4]
1 | CC(C)(C)c1ccc(NC(=O)N2CCN(c3ncccc3Cl)CC2)cc1 | 6.01 µM (active) |  |  | 
2 | COC(=O)c1ccc2c(c1)nc(NC(=O)c1ccccc1)n2CCCc1ccccc1 | 23.9 µM (active) | inactive | inactive | inactive
3 | CNC(=O)c1ccc2c(c1)CCO[C@H]2CCN1CCN(c2ccc(OC)cc2)CC1 |  | inactive | inactive | inactive
4 | CCOc1cn(-c2ccc(F)cc2C)nc1C(=O)Nc1ccc(Oc2ccnc3cc(OC)c(OC)cc23)c(F)c1 |  | inactive | 4.09 µM (active) | 4.09 µM (active)
5 | NS(=O)(=O)c1ccc(N2CCN(CC[C@@H]3OCCc4ccccc43)CC2)cc1 | inactive | inactive | inactive | inactive
6 | O=C1C(c2[nH]c3ccc(S(=O)(=O)O)cc3c2O)=Nc2ccc(S(=O)(=O)O)cc21 | inactive |  |  | 
7 | O=C(CSc1nc2ccccc2c(=O)n1-c1ccccc1)Nc1ccc2c(c1)CCC2 | 2.68 µM (active) |  |  | 
8 | CCOc1ccc(-n2c(C(C)N(Cc3cccnc3)C(=O)Cc3ccc(F)c(C(F)(F)F)c3)nc3ncccc3c2=O)cc1 (configuration not stated) | 4.77 µM (active) |  |  | 
9 | CC(C)Nc1nc(Nc2ccccc2)nc(-c2ccccc2)n1 | 7.56 µM (active) |  |  | 
10 | O=C(NCc1ccccc1)c1ccc2c(=O)n(-c3cccc(C(F)(F)F)c3)c(=S)[nH]c2c1 | 10.7 µM (active) | inactive | inactive | 
11 | CCCOc1ccc(S(=O)(=O)N2CCN(CCO)CC2)cc1-c1nc2c(CCC)cn(CC)c2c(=O)[nH]1 | 5.35 µM (active) |  |  | 
12 | CC1(C)Oc2ncnc(N)c2N=C1c1ccc(C23CCC(CC(=O)O)(CC2)CC3)cc1 | inactive | inactive | inactive | inactive
